Columns and labels:
Format in all cases: functional
Plasmodium falciparum [1] = experiment: GSK_TCMDC: Inhibition of Plasmodium falciparum 3D7 in whole red blood cells, using parasite LDH activity as an index of growth. Test compounds present at 2uM
Plasmodium falciparum [2] = experiment: GSK_TCMDC: Inhibition of Plasmodium falciparum Dd2 in whole red blood cells, using parasite LDH activity as an index of growth. Test compounds present at 2uM
HepG2 = experiment: GSK_TCMDC: Percent inhibition of human HepG2 cell line. Test compounds present at 10uM.

Structure (SMILES)	Inhibition (Plasmodium falciparum [1]) [%]	Inhibition (Plasmodium falciparum [2]) [%]	Inhibition (HepG2) [%]
N=C(N)NC(=O)Nc1ccc(Cl)c(Cl)c1	95	13	29
CCC(C)NS(=O)(=O)c1ccc2nc(Nc3ccc(C)cc3)n(C3CCCCC3C)c2c1 (stereo unspecified)	95	99	1
CCc1cc(NC2CCN(C)CC2)nc(Nc2cccc(OC)c2)n1	93	37	22
O=C(N[C@@H](Cc1ccccc1)C(=O)NC1CCCCC1)c1ccc(O)c(-c2cccc(C(F)(F)F)c2)c1	96	36	11
CCc1c(CCNCCCCCCNCCc2ccc(OC)c(OC)c2C)ccc(OC)c1OC.Cl	98	1	16
CCN(c1cc(C)nc(Nc2ccc(Cl)cc2)n1)[C@H]1CCN(Cc2ccccc2)C1	94	31	46
COc1ccc(-c2ccc(NC(=O)c3cccs3)cc2)cc1CN1CCCN(C)CC1.O=C(O)C(F)(F)F	100	30	31
Cc1cc(Nc2ccc(Oc3ccc(Cl)cc3)cc2)nc(N)n1	100	71	49
CS(=O)(=O)CCNCc1cc(-c2cc3ncnc(Nc4ccc(OCc5cccc(F)c5)c(Cl)c4)c3s2)cs1	99	48	8
Br.CC1(C)NC(N)=NC(=N)N1OCCOc1cccc(C(F)(F)F)c1	93	97	67
Cl.NOCCCCOc1ccccc1	99	2	12
O=C(c1csc(-c2cccnc2)n1)N1CCc2cc3nccc(N4CCN5CCC[C@H]5C4)c3cc21	97	78	0

Source: ChEMBL document CHEMBL1157539, “Thousands of chemical starting points for antimalarial lead identification” (Nature, 2010)
